Data as given in PubChem BioAssay AID1212 (NMMLSC, 2008).
Active and inactive are the calls of the source.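 The calls were made as follows: active = blocks over 60% of fluorescent estradiol binding at 10 µM; inactive = the rest.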

Target: G-protein coupled estrogen receptor 1 (Homo sapiens) (UniProt Q99527)
Test: displacement of E2-Alexa633 from GPER – cell-based, Cos7 GPR30-GFP, flow cytometry, 10 µM, primary screen (AID 1212)
Conditions: fluorescent estrogen competition, at 10 µM; stronger effect = higher value

inhibition, inactive:
CCOc1cc2c(c([N+](=O)[O-])c1)NC(c1ccc(Br)cc1)C1CC=CC21 (configuration not stated) 23%
COc1ccc(NS(=O)(=O)c2ccc3c(c2)[C@H]2C=CC[C@H]2[C@@H](c2ccc(F)cc2)N3)cc1 56%
CCOc1cc2c(c([N+](=O)[O-])c1)NC(c1ccccc1)C1CC=CC21 (configuration not stated) 38%
CCOc1ccc(NS(=O)(=O)c2ccc3c(c2)[C@H]2C=CC[C@H]2[C@@H](c2cccc([N+](=O)[O-])c2)N3)cc1 20%
CC1CCCC(C)N1Cc1c(O)ccc2c3c(c(=O)oc12)CCC3 (configuration not stated) 23%
COc1cc(C2CC(=O)Nc3c2ccc2ccccc32)cc(Cl)c1O (configuration not stated) 3%
O=C1CC(c2ccncc2)c2cc3c(cc2N1)OCCO3 (configuration not stated) 1%
Cc1nn(-c2ccccc2)c2sc(C#N)c(N)c12 58%
CCc1cc2c3c(c(=O)oc2cc1OCC(=O)O)CCCC3 10%

outcome, inactive:
COc1cccc(C2NCCc3cc(OC)c(OC)cc32)c1 (configuration not stated)
COc1cc2c(c([N+](=O)[O-])c1)NC(c1ccc(Br)cc1)C1CC=CC21 (configuration not stated)
CC(C)COc1ccc2c(c1)c1c3n2CCNC3CCC1 (configuration not stated)
Cc1ccc(-n2cc3c(c(C#N)c2=N)CC(C)(C)CC3=O)cc1
CC1CCN(Cc2c(O)ccc3c4c(c(=O)oc23)CCC4)CC1
CC1(C)C=C(c2ccc(O)cc2)CC(C)(C)N1
CC1(C)CC(=O)C=C(NC2CC(C)(C)NC(C)(C)C2)C1
CC1(C)Cc2[nH]c(=O)c(C(=O)O)cc2CO1
